Test results: PubChem BioAssay (EPA / NIEHS)
Several values for one entry are separate records, joined by “and”; a condition that tells them apart may be missing. Equal values may be shown once. Where a structure was tested more than once in an assay, its records may differ in their call. Activity calls are given as the source filed them. How the source made its calls: active means hit-call score of the fitted dose curve at least 0.9, where 1 is the maximum; inactive means score below 0.9.

Key:
[1] = ATG_CRE_CIS: Attagene CIS-FACTORIAL HepG2 Assay for human cAMP Responsive Element (CRE) binding protein 3 (AID 2282926); settings: HepG2 CRE cis-reporter, Attagene multiplexed mRNA; actives raise or lower the signal
In short: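 Endogenous CRE-binding activity in HepG2 is reported through a cis-regulated transfected reporter. Following a day of exposure, mRNA levels are determined by reverse transcription PCR and fluorescent fragment analysis; fits run in both directions versus DMSO.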

[2] = ATG_CMV_CIS: Attagene CIS-FACTORIAL HepG2 Assay for human CMV (Internal Marker) (AID 2282928); settings: HepG2 CMV promoter reporter, transcription factor profiling; actives raise or lower the signal;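 further: endpoint acts as a background internal control marker rather than a target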
In short: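 CMV internal-marker background readout in transiently transfected HepG2 cells bearing cis-regulated reporter units. Reporter mRNA is measured 24 h after dosing by RT-PCR and capillary electrophoresis, with bidirectional fitting against DMSO.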

[3] = ATG_DR4_LXR_CIS: Attagene CIS-FACTORIAL HepG2 Assay for human Liver X Receptor (LXR), DR4 submotif (AID 2282929); settings: HepG2 Attagene DR4 cis-reporter, mRNA transcription; actives raise or lower the signal
In short: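 After transient transfection with multiplexed cis-promoter reporter units, HepG2 cells received test chemicals for 24 h. Reporter mRNA induction, detected by fluorescence after RT-PCR and capillary electrophoresis, was scored relative to DMSO.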

[4] = target: Aryl hydrocarbon receptor (Homo sapiens) (UniProt P35869); assay: ATG_Ahr_CIS: Attagene CIS-FACTORIAL HepG2 Assay for human Aryl Hydrocarbon Receptor (Ahr) (AID 2282930); settings: HepG2 AhR cis-factorial reporter transcription; actives raise or lower the signal
Aryl hydrocarbon receptor (Homo sapiens), sequence (P35869 whole entry, looked up): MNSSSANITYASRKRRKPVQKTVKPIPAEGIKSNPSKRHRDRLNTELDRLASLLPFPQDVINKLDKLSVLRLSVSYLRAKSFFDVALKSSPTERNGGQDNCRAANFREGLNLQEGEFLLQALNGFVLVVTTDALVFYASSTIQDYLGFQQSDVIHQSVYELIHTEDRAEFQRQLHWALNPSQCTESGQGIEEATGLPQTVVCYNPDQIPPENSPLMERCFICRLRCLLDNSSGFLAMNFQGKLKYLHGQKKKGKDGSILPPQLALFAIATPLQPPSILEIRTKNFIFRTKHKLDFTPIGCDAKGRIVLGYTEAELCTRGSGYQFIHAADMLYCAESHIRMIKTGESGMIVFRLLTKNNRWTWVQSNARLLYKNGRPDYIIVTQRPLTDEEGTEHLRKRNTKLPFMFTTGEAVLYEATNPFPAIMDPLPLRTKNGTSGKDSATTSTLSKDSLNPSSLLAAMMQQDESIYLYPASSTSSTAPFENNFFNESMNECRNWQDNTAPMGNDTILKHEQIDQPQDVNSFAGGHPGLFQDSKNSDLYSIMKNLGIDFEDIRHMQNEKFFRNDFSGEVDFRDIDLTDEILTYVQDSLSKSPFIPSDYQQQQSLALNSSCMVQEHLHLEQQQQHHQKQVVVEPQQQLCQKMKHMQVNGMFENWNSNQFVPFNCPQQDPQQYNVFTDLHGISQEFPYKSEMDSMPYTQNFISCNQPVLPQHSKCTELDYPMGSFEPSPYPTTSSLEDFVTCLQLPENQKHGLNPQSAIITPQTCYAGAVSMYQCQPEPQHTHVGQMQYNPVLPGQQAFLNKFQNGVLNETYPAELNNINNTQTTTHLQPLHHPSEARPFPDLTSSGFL
In short: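 Endogenous factor activity is tracked through cis-promoter reporter units transfected into HepG2 cells. Transcript levels at 24 h are read by fluorescent RT-PCR and capillary electrophoresis, with activity in either direction scored relative to DMSO.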

[5] = ATG_AP_1_CIS: Attagene CIS-FACTORIAL HepG2 Assay for human Activator Protein 1 (AP-1) (AID 2282931); settings: HepG2 Attagene cis-factorial AP-1 reporter mRNA; actives raise or lower the signal
In short: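 After 24 h incubation with test chemical, RNA from transfected HepG2 cells was reverse-transcribed, amplified, fluorescently labelled and digested before capillary electrophoresis. Reporters were driven by cis-regulatory promoters; activity fitted bidirectionally versus DMSO.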

[6] = ATG_AP_2_CIS: Attagene CIS-FACTORIAL HepG2 Assay for human Activator Protein 2 (AP-2) (AID 2282932); settings: HepG2 AP-2 cis-reporter, Attagene transcription factor profiling; actives raise or lower the signal
In short: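 HepG2 cells transiently transfected with cis-element reporter units and exposed for 24 h. Reporter mRNA measured by RT-PCR, FAM labelling, HpaI digestion and capillary electrophoresis. Changes in either direction fitted relative to DMSO.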

[7] = ATG_BRE_CIS: Attagene CIS-FACTORIAL HepG2 Assay for human Bone Morphogenetic Protein (BMP) Response Element (BRE) (AID 2282933); settings: HepG2 BMP response element reporter, Attagene transcription factor profiling; actives raise or lower the signal
In short: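 Endogenous transcription factor activity at a BMP response element was monitored in transfected HepG2 cells 24 h after dosing. Fluorescent RT-PCR products were resolved by capillary electrophoresis, and activity was fitted in both directions versus DMSO.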

[8] = target: Retinoic acid receptor alpha (Homo sapiens) (UniProt P10276); assay: ATG_DR5_RAR_CIS: Attagene CIS-FACTORIAL HepG2 Assay for human Retinoic Acid Receptor Alpha (RARE), DR5 submotif (AID 2282934); settings: HepG2 Attagene cis-factorial RARE DR5 reporter, mRNA; actives raise or lower the signal;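 on AC50: reporter responds to endogenous RAR alpha beta and gamma in HepG2 not RARA alone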
Retinoic acid receptor alpha (Homo sapiens), sequence (P10276 whole entry, looked up): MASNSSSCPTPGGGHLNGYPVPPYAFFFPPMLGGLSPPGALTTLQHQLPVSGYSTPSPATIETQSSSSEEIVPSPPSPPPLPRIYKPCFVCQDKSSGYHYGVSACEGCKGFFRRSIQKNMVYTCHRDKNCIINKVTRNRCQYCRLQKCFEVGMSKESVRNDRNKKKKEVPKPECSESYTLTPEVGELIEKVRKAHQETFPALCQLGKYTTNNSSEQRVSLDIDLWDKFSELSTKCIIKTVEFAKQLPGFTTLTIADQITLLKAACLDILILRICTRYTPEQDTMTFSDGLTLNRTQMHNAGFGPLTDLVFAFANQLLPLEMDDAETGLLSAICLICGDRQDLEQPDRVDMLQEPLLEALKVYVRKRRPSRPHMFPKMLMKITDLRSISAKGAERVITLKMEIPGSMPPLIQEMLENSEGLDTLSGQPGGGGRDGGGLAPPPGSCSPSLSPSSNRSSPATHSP
In short: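 After 24 h of chemical exposure, transiently transfected HepG2 cells were lysed for total RNA; the DR5-regulated reporter transcript was quantified via RT-PCR and capillary electrophoresis, with activity fitted bidirectionally against DMSO.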

[9] = target: Transcription factor E2F1 (Homo sapiens) (UniProt Q01094); assay: ATG_E2F_CIS: Attagene CIS-FACTORIAL HepG2 Assay for human E2F Transcription Factor 1 (AID 2282935); settings: HepG2 Attagene cis-reporter, E2F reporter RNA transcripts; actives raise or lower the signal
Transcription factor E2F1 (Homo sapiens), sequence (Q01094 whole entry, looked up): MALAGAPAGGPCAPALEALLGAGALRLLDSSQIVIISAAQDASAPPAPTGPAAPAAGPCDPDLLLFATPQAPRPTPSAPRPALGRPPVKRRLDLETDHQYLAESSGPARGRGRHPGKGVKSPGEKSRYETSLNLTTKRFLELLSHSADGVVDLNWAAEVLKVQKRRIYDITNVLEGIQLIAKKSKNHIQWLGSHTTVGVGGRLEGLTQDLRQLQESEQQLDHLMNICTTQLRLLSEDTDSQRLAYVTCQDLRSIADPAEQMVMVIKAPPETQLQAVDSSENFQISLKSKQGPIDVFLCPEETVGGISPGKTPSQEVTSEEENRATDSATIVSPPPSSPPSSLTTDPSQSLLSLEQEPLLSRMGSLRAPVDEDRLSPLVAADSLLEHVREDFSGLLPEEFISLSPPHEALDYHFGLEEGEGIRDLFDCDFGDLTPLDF
In short: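 Endogenous E2F1 activity read through cis-promoter reporter units transfected into HepG2. After 24 h compound treatment, reporter mRNA measured by RT-PCR, HpaI digestion and capillary electrophoresis. Bidirectional fit versus DMSO.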

[10] = ATG_E_Box_CIS: Attagene CIS-FACTORIAL HepG2 Assay for human Enhancer Box (E-box) (AID 2282936); settings: HepG2 E-box cis-reporter transcription, actives raise or lower the signal
In short: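 HepG2 cells transiently transfected with multiplexed cis-element reporter units, dosed 24 h; reporter mRNA quantified by RT-PCR, 6-FAM labelling, HpaI digestion and capillary electrophoresis. E-box (USF1) signal fitted bidirectionally vs DMSO.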

[11] = ATG_M_61_CIS: Attagene CIS-FACTORIAL HepG2 Assay for M61 Transcription Factor (Internal Marker) (AID 2282937); settings: HepG2 Attagene CIS-FACTORIAL M61 internal marker reporter; actives raise or lower the signal
In short: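 Using transiently transfected HepG2 liver cells, reporter transcript levels were assessed 24 h post-dosing by RT-PCR and capillary electrophoresis. Changes in either direction were fitted relative to DMSO controls.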

[12] = ATG_EGR_CIS: Attagene CIS-FACTORIAL HepG2 Assay for human Early Growth Response 1 (EGR1) (AID 2282938); settings: HepG2 Attagene CIS-FACTORIAL EGR reporter mRNA; actives raise or lower the signal
In short: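 Fluorescent capillary-electrophoresis signal of reporter cDNA fragments serves as read-out. HepG2 cells bear transiently transfected cis-promoter reporter units and are exposed 24 h; gain- or loss-of-signal is fitted against DMSO.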

[13] = ATG_M_19_CIS: Attagene CIS-FACTORIAL HepG2 Assay for M19 Transcription Factor (Internal Marker) (AID 2282939); settings: HepG2 Attagene CIS-FACTORIAL M19 internal marker reporter; actives raise or lower the signal
In short: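 Background-control endpoint from a multiplexed HepG2 reporter panel. Cells carrying cis-regulated reporter constructs are treated 24 h, then reporter transcripts are amplified, fluorescently labelled and sized by capillary electrophoresis. DMSO defines baseline.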

[14] = ATG_ERE_CIS: Attagene CIS-FACTORIAL HepG2 Assay for Estrogen Response Element (ERE) (AID 2282940); settings: HepG2 ERE cis-reporter, Attagene RNA transcript; actives raise or lower the signal
In short: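 Cells used were human hepatoma HepG2, transfected with multiple reporter transcription units under cis-regulatory promoters. Reporter mRNA, read 24 h post-dosing via fluorescent RT-PCR products on capillary electrophoresis, was fitted bidirectionally relative to DMSO.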

[15] = ATG_Ets_CIS: Attagene CIS-FACTORIAL HepG2 Assay for human Erythroblast Transformation Specific (ETS) (AID 2282941); settings: HepG2 ETS cis-reporter transcription, actives raise or lower the signal
In short: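 HepG2 cells transfected with multiple cis-regulated reporter units measuring endogenous ETS-driven transcription, 24 h after dosing. Reporter mRNA quantified by RT-PCR with capillary electrophoresis; bidirectional fit relative to DMSO.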

[16] = target: Hepatocyte nuclear factor 3-beta (Homo sapiens) (UniProt Q9Y261); assay: ATG_FoxA2_CIS: Attagene CIS-FACTORIAL HepG2 Assay for human Forkhead box A2 (FOXA2) (AID 2282942); settings: HepG2 cis-reporter transcription factor activity, 24 h; actives raise or lower the signal
Hepatocyte nuclear factor 3-beta (Homo sapiens), sequence (Q9Y261 whole entry, looked up, the tested form may be a part): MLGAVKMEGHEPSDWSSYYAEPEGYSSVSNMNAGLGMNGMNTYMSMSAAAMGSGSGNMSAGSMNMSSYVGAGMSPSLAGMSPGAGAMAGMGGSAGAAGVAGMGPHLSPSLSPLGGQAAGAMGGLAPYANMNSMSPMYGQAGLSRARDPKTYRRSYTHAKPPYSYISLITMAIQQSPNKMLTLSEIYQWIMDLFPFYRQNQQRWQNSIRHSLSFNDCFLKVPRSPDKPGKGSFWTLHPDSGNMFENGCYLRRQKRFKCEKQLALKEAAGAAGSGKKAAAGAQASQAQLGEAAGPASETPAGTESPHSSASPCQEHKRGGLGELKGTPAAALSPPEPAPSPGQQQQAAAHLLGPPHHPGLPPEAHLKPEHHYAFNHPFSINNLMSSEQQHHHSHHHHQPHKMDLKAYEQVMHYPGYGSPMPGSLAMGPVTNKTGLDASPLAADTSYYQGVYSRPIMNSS
In short: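 Fluorescence signal of reporter cDNA fragments, separated by capillary electrophoresis, reflects endogenous transcription factor activity in transfected HepG2 after 24 h. Both increases and decreases fitted against DMSO.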

[17] = ATG_FoxO_CIS: Attagene CIS-FACTORIAL HepG2 Assay for human Forkhead box O (FoxO) (AID 2282943); settings: HepG2 Attagene cis-reporter, FoxO element, mRNA; actives raise or lower the signal
In short: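 Transfected HepG2 reporter cells exposed to test chemical for 24 h; reporter RNA measured by reverse transcription, PCR and fluorescent capillary electrophoresis; curves fitted for increases and decreases against DMSO.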

[18] = ATG_GATA_CIS: Attagene CIS-FACTORIAL HepG2 Assay for human GATA Binding Protein (AID 2282944); settings: HepG2 GATA cis-element reporter, Attagene multiplex mRNA; actives raise or lower the signal
In short: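 Endogenous transcription factor activity was captured through cis-promoter-driven reporters in transfected HepG2 cells. After 24 h exposure, reporter transcripts were quantified by RT-PCR with fluorescent capillary electrophoresis, and responses fitted both directions against DMSO.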

[19] = APR_HepG2_NuclearSize_72hr: Apredica 72-hour HepG2 Assay for Nuclear Size (AID 2282925); settings: high-content imaging, actives raise or lower the signal
In short: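 HepG2 cells dosed 72 h at 0.39–200 uM (10 concentrations, duplicate) in 0.5% v/v DMSO final. Fixed, Hoechst 33342-stained nuclei imaged; nuclear diameter measured by automated image analysis. Bidirectional fit versus DMSO.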

[20] = target: CCAAT/enhancer-binding protein beta (Homo sapiens) (UniProt P17676); assay: ATG_C_EBP_CIS: Attagene CIS-FACTORIAL HepG2 Assay for human CCAAT/Enhancer Binding Protein (C/EBP) beta (AID 2282927); settings: HepG2 Attagene cis-factorial transcription factor reporter; actives raise or lower the signal
CCAAT/enhancer-binding protein beta (Homo sapiens), sequence (P17676 whole entry, looked up): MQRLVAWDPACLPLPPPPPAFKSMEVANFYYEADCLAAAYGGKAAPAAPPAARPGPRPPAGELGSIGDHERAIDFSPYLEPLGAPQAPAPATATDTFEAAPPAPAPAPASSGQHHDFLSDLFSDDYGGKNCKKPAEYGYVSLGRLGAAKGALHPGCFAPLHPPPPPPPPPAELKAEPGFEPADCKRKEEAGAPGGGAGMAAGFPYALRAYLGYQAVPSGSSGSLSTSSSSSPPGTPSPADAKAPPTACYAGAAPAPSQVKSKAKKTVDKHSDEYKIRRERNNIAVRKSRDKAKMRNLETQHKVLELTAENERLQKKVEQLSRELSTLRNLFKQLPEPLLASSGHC
In short: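 HepG2, transient MRTU transfection, 24 h treatment. RT-PCR plus CE fluorescence; DMSO negative control, bidirectional fit.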

Measured: AC50

CCCCNC(=O)OCC#CI
active: [1] 29.7 µM | [2] 67.7 µM | [3] 180 µM | [5] 181 µM | [6] 60.7 µM | [7] 25.2 µM | [8] 26.7 µM | [10] 145 µM | [12] 33.4 µM | [15] 48.7 µM | [16] 173 µM | [17] 26.4 µM | [18] 49.2 µM
inactive: [1] | [2] | [3] | [4] | [5] | [6] | [7] | [8] | [9] | [10] | [11] | [12] | [13] | [14] | [15] | [16] | [17] | [18]

CCCN(CCC)c1c([N+](=O)[O-])cc(S(N)(=O)=O)cc1[N+](=O)[O-]
inactive: [19] | [1] | [2] | [3] | [4] | [5] | [6] | [7] | [8] | [9] | [10] | [11] | [12] | [13] | [14] | [15] | [16] | [17] | [18]
active: [3] 4.79 µM and 11.1 µM | [8] 1.22 µM and 1.19 µM

CCOP(=S)(OCC)SCn1c(=O)oc2cc(Cl)ccc21
active: [1] 9.92 µM | [2] 26.4 µM | [3] 80.8 µM | [7] 50 µM | [8] 12.7 µM | [15] 50 µM
not listed: [20]
inactive: all other assays above

CCCCC(CC)COC(=O)c1ccccc1C(=O)OCC(CC)CCCC (configuration not stated)
inactive: all assays above

COc1nc(C)nc(NC(=O)NS(=O)(=O)c2ccccc2Cl)n1
not listed: [19]
inactive: all other assays above

COP(=S)(OC)Oc1nc(Cl)c(Cl)cc1Cl
active: [3] 85.1 µM | [14] 33.5 µM
not listed: [20]
inactive: all other assays above

CCNc1nc(Cl)nc(NC(C)C)n1
not listed: [8]
inactive: all other assays above

CN(C)C(=S)SSC(=S)N(C)C
not listed: [19]
inactive: all other assays above

CCOC(=O)C(Cl)Cc1cc(-n2nc(C)n(C(F)F)c2=O)c(F)cc1Cl (configuration not stated)
active: [14] 50 µM
not listed: [19]
inactive: all other assays above

CCNc1nc(Cl)nc(NCC)n1
not listed: [20]
inactive: all other assays above

C=CCC1=C(C)C(OC(=O)C2C(C=C(C)C)C2(C)C)CC1=O (configuration not stated)
active: [1] 48.8 µM [middle of 5 runs] | [2] 35 µM [middle of 5 runs] | [3] 51.1 µM [middle of 4 runs] | [4] 43.6 µM and 105 µM | [5] 33.5 µM [middle of 6 runs] | [6] 167 µM | [9] 132 µM | [10] 46.9 µM | [12] 33.4 µM [middle of 5 runs] | [13] 161 µM | [14] 35 µM and 26.7 µM and 12.7 µM | [15] 163 µM | [16] 83.3 µM and 125 µM and 50 µM | [17] 152 µM
inactive: [1] | [2] | [3] | [4] | [6] | [9] | [10] | [11] | [12] | [13] | [14] | [15] | [16] | [17] | [18]

Oc1ccccc1-c1ccccc1
active: [1] 148 µM | [2] 56.6 µM | [3] 80.3 µM and 64 µM | [4] 40.5 µM | [5] 88.3 µM | [7] 71.7 µM and 150 µM | [12] 62.4 µM | [14] 13.1 µM
inactive: [1] | [2] | [4] | [5] | [6] | [9] | [10] | [11] | [12] | [13] | [14] | [15] | [16] | [17] | [18]
